Bioassay records: PubChem BioAssay, National Center for Advancing Translational Sciences (NCATS)
In the library only some 12% were active in any assay of this set; here they are far more common.
ALDH1A1 inh – blocks purified human ALDH1A1 activity. P00352. Purified ALDH1A1, NADH fluorescence, propionaldehyde substrate. Potency, µM (highest dose often 75.3 µM), inactives show at the top dose activity, negative = inhibition, usual class: inhibitors. 7.3% of 220,000 active; active = well fitted inhibition curve with a large enough effect, not every such curve was filed as active; inconclusive = small, poorly fitted or top-dose-only effect, or another doubt; inactive = no such curve, though single readings can be large or run the other way;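 also: plate controls were no enzyme wells and a reference inhibitor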
PLK1 PBD inh – PLK1 (human) polo-box domain binding inhibition | P53350 | Plk1 PBD binding of FITC phosphopeptide, fluorescence polarization | Potency, µM, for the others: max response, negative = inhibition, actives largely listed as inhibitors | 2.8% of 360,000 active | AID 720504; also: series mostly up to about 57 µM; nearly all actives have a fitted effect of over 65% in size
RORg inh – ROR gamma (mouse) transcription inhibition; P51450; Drosophila S2 Gal4-RORgamma UAS-luciferase reporter, 20 h; Potency, µM (highest dose often 53.6 µM), for inactives: at the highest dose activity change, negative = inhibition, hits mostly inhibitors; 5.4% of 310,000 active; also: nearly all actives have a fitted effect of over 60% in size
Target sequence (P51450 whole entry, looked up, the tested form may be a part): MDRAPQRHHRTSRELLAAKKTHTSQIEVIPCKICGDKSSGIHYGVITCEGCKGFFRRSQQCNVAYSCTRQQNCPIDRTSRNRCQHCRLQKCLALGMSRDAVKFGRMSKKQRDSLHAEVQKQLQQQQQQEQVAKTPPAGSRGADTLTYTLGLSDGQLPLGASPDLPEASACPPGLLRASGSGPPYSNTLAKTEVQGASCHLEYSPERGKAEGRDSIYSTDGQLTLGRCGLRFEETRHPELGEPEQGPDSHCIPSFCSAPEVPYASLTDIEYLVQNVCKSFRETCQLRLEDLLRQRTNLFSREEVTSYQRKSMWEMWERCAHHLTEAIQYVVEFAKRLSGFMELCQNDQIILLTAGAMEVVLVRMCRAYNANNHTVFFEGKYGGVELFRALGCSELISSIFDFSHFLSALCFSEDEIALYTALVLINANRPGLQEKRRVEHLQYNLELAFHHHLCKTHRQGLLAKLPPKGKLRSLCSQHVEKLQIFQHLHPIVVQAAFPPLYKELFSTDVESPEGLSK
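Drosophila Schneider cells stably carrying a metallothionein-driven Gal4 DBD–ROR gamma fusion and a UAS-Photinus luciferase reporter were exposed to compound for 1 hr, then induced with copper sulfate (700 uM final) for 20 hr at ambient temperature before luminescence reading.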
Sfp inh – inhibitors of Bacillus subtilis Sfp phosphopantetheinyl transferase | AID 1490 | Potency, µM, for inactives: largest response in the series, negative = inhibition, most hits filed as inhibitors | 3.5% of 310,000 active | Biochemical Sfp PPTase activity, qHTS | Q9F4F7;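 also: the enzyme is Sfp with the accession as filed and its product quenches rhodamine fluorescence; 0% = enzyme reaction without inhibitor and -100% = no enzyme wells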
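Fluorescence-quenching assay: 15 nM Sfp-PPTase preincubated 15 min at room temperature with compound, then 5 uM rhodamine-CoA and 12.5 uM BHQ-2-labelled YbbR peptide added. Fluorescence (ex 525/em 598 nm) read at start and after 30 min; difference gives rate.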
VP16 counter – Gal4-VP16 reporter inhibition counter-screen. Drosophila S2 Gal4-VP16 UAS-luciferase, luminescence, 20 h. Potency, µM (top dose mostly 53.6 µM), for inactives: at the highest dose activity, negative = inhibition, usual class: inhibitors. 3.5% of 310,000 active;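 also: Gal4-VP16 expression switched on by copper sulfate through the metallothionein promoter; nearly all actives have a fitted effect of over 50% in size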
Active calls of the source: *; u = inconclusive; x = not tested or not shown; [ ] = another dose, or the depositor's remark. Unless noted, calls follow the shape of the dose curve; as a rule, active = well fitted curve in the direction sought with a large enough effect; inconclusive = small, poorly fitted or top-dose-only effect, or another doubt; inactive = no such curve, though single readings can be large; an effect the other way counts as inactive or inconclusive. Unless noted, % is scaled to controls: 0 for no effect and ±100 for the full control effect; potency is read from the fitted curve at half-maximal effect.

SMILES	ALDH1A1 inh	PLK1 PBD inh	RORg inh	Sfp inh	VP16 counter
CCOC(=O)N1CCN(C(=O)CNS(=O)(=O)c2cccs2)CC1	4%	3%	-7%	21%	-6%
COc1cc(/C=N\N=C2/SC(CC(=O)O)C(=O)N2c2ccc(O)cc2)ccc1O (stereo not given)	5%	-1%	-8%	13%	-5%
COc1cccc(/C=C2\SC(=S)N(CC3CCCO3)C2=O)c1 (stereo not given)	3.2µM*	-8%	-7%	-7%	27%
N#Cc1c2n(c3c(=S)nc[nH]c13)CCCCC2	19µM*	-10%	3.5µM*	-52%	18µM*
CC(=O)c1cccc(NC(=O)c2ccc3c(=O)n4c(nc3c2)CCCCC4)c1	5µM*	6%	2.5µM*	18%	5µM*
COC/C=C/C1=CC2=CC(=O)C(C)(OC(=O)CCc3ccccc3)C(=O)C2=CO1 (stereo not given)	7%	x	-11%	5%	-2%
CC(=O)N1CCc2cc(C(=O)CN3CCCN(Cc4ccc(F)cc4)C3)ccc21	u	x	3%	8%	8%
Cc1cccc(N(C)c2cc(C)nc3nc(C)nn23)c1	9%	30µM*	-17%	8%	1%
COc1cccc(S(=O)(=O)Nc2ccc3c(c2)C(=O)N(C)C[C@H](OC)[C@H](C)CN[C@@H](C)CO3)c1	x	-1%	x	x	x
COC(=O)Cc1[nH]n(-c2ccccc2)c(=O)c1C(C)=Nc1ccccc1	0%	0%	-2%	10%	-8%
NNC(=O)[C@@H](O)[C@H](O)[C@H](O)CO	5%[13.5 µM]	x	x	x	x
O=C(c1cc(-c2ccc3c(c2)OCO3)on1)N1CCN(c2ccccc2)CC1	u	3%	30%	3%	1%
Cc1onc(-c2c(F)cccc2Cl)c1C(=O)NC1=NCCS1	u	-3%	14µM*	12%	22µM*
Cc1ccc(NC(=O)COc2cccc(/C=C3\SC(=S)N(CCC(=O)O)C3=O)c2)cc1Cl	x	19µM*	-24%	-19%	-28%
Cc1cc(C)c2sc(NC(=O)C3CC3)nc2c1	x	4%	6.3µM*	4%	-30%
Cc1cc(N/C=C/C(=O)c2ccccc2)ccc1Br	x	-7%	u	7%	u
CCN(CC)c1ccc(NC(=O)c2cnn(CC)c2)cc1	2%	7%	30%	-9%	0%
CCCCCCCCCCCCCCCCCCCCCC(=O)Nc1ccn([C@@H]2O[C@H](CO)[C@@H](O)[C@@H]2O)c(=O)n1	x	x	4%	12%	-22%
O=C(c1ccccc1)N(Cc1ccc2c(c1)OCO2)Cc1nc2ccccc2c(=O)[nH]1	-4%	-9%	0%[10 µM]	3%	-14%
COc1cc(NC(=O)C2C3C=CC(C3)C2C(=O)O)ccc1NC(=O)c1ccccc1 (stereo not given)	x	-12%	-22%	89µM*	-9%
CCCc1nc(SCC(=O)c2ccc(OC)cc2)c2ccccc2n1	10µM*	-9%	u	79µM*	-3%
COc1cc2c(cc1[N+](=O)[O-])-c1ccc([N+](=O)[O-])cc1C2=NNC(N)=S	x	9.5µM*	x	x	x
O=C(O)c1cc(-c2ccco2)nc2ccccc12	u	u	-22%	35µM*	-10%
CS(=O)(=O)N1CCC2(CCN(C(=O)Nc3cccc(F)c3)CC2)CC1	40%	x	2%	32%	6%
Cc1ccc(C(=O)Nc2sc3c(c2C(=O)O)CCCCC3)o1	19µM*	-10%	3%	-1%	11%
SMILES	ALDH1A1 inh	PLK1 PBD inh	RORg inh	Sfp inh	VP16 counter
COC(=O)c1ccc(NC(=O)CC(=O)Nc2ccc(C(=O)OC)cc2)cc1	x	3%	-11%	1%	-8%
CC[C@H](C)[C@H](N)C(=O)N[C@H](C(=O)N[C@@H](CO)C(=O)N[C@@H](C)C(=O)N[C@H](C(=O)N[C@H](C(=O)NCC(=O)N[C@H](C(=O)N[C@@H](CC(C)C)C(=O)O)[C@@H](C)CC)C(C)C)C(C)C)[C@@H](C)CC	x	x	16%	1%	-1%
COc1ccc(CN2C(=O)CN(S(C)(=O)=O)CC2(C)C(=O)NCc2ccccc2)cc1OC (stereo not given)	x	-2%	x	x	x
COc1ccc(N2CCN(CCC(=O)c3ccc4ccccc4c3)CC2)cc1	x	6.7µM*	u	-9%	u
Cc1ccc(C(=O)N/N=C\c2ccc([N+](=O)[O-])o2)cn1	u	-1%	u	-16%	u
O=C(NNC(=O)c1ccccc1OCc1ccccc1)c1ccccc1O	x	3%	6.3µM*	23%	11µM*
CCNc1ncc2nc(-c3ccc(Cl)cc3)c(=O)n(C3CC3)c2n1	u	x	3%	8%	-10%
COc1ccccc1NC(=O)c1ccc(COc2ccccc2OC)cc1	x	8%	x	x	x
CCc1ccc(-c2nc(CSCC(=O)NC3CC3)c(C)o2)cc1	x	-15%	2µM*	19%	u
CCSC1=C(C#N)C2(CCCC2)C(C#N)=C(N)N1	u	3µM*	-12%	u	18%
CCOC(=O)c1cnc(-n2nc(C)cc2C)nc1NCCc1ccccc1	u	-1%	0.89µM*	50µM*	1.8µM*
O=C(/C=C/[C@H]1O[C@@H](n2ccc(=O)[nH]c2=O)[C@H](O)[C@@H]1O)NCCCc1ccccc1	x	-10%	x	x	x
CC1CCc2nc(NC(=O)Cc3cccs3)sc2C1 (stereo not given)	20µM*	-10%	u	-20%	u
COc1ccc(/C=C/N(CCc2ccc(OC)c(OC)c2)C(=O)c2ccccn2)cc1	u	x	37%[10 µM]	3%	5%[10 µM]
CCN1C(=O)C(O)(CC(=O)/C=C/C=C/c2ccccc2)c2ccccc21 (stereo not given)	u	-4%	9%	7%	-2%
CCC(CC)NC(=O)c1cccc([N+](=O)[O-])c1C	11%	7%	-9%	15%	-8%
Cc1cc(CNC(=O)c2cccc([N+](=O)[O-])c2C)c2ccccc2n1	9%	-3%	-26%	17%	10µM*
CC1CCc2nc(NC(=O)c3ccco3)sc2C1 (stereo not given)	u	-18%	2.5µM*	-7%	4µM*
Cc1cccc(NS(=O)(=O)c2ccc(Cl)c(C(=O)O)c2)c1	14%	x	x	x	x
CC(C)(C)c1ccc(-c2nnc(NC(=O)c3ccccc3)s2)cc1	u	-3%	7.9µM*	10%	u
CCN(CC(=O)NCc1ccc(F)cc1)Cc1nc2ccccc2c(=O)[nH]1	u	-26%	4µM*	-3%	10µM*
COc1ccc(S(=O)(=O)N2CN(Cc3ccco3)c3nc4ccccc4nc32)cc1	u	-27%	-19%	56µM*	-27%
COc1ccc(C(=O)N2CCC3(CC2)CN(C(=O)Nc2cccc(C#N)c2)C3)cc1	-15%	x	2%	11%	-9%
Oc1ccc(N=Nc2ccc3c(c2)OCO3)c2ccccc12	x	x	0.13µM*	15%	0.63µM*
